# Results: the supplement of paper PMC8728848
# The full list was thinned out, with the strongest signals kept by preference.
# B1: SCA (Schizophyllum commune) (protein)
# chain: MGIDQGVYLITNAGSGTAATLKDGYVKGWERIKGKEQLNQLWFVKSVKTSASDPGYAAFNLATNKVLDLEKGLADRGTPILGWDYHEGDNQHWVIKKQADGKYYKIQSVKTQTFVDLNNGGKDNGTKIQGWVGSWDETNSHQRWVFNQFSATGSRIKSILDTHPKIHGKVIVEWPDRIYFTPDQYIFEAIWAKTGLADIKPRDPLFQSEAYEKVFKGWVVSRAQEIIKVDGFDILVGSLSLVEKSTQKIKVLDVSVRTSDDKSPDLSQIVFFDPESGRTLVDIPEGYEVNSVII
# Legend:
# Experiment in all cases: glycan array binding signal (z-score within array); higher = stronger binding
# Conditions in all cases: glycan notation: IUPAC condensed, linker removed
# [1] = molecular target: Fuc(a1-2)Gal(b1-3)[Fuc(a1-4)]GlcNAc
# Procedure, shortened: (§1)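 Arrays were curated from the Consortium for Functional Glycomics database, 3228 in total, and kept only where the protein sequence was available. Binding is expressed as a within-array Z-score. This score was averaged across arrays of the same protein sequence at different concentrations or buffers and across linkers, and negative values can be read as non-binding.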
# Fuc(a1-2)Gal(b1-4)Glc = molecular target: Fuc(a1-2)Gal(b1-4)Glc
# Procedure, shortened: as §1
# [2] = molecular target: Fuc(a1-2)Gal6S(b1-4)GlcNAc
# Procedure, shortened: as §1
# [3] = molecular target: Fuc(a1-2)[Gal(a1-3)]Gal(b1-4)GlcNAc
# Procedure, shortened: as §1
# [4] = molecular target: Fuc(a1-2)[Gal(a1-3)]Gal(b1-4)GlcNAc(b1-2)Man(a1-3)[Fuc(a1-2)[Gal(a1-3)]Gal(b1-4)GlcNAc(b1-2)Man(a1-6)]Man(b1-4)GlcNAc(b1-4)GlcNAc
# Procedure, shortened: as §1
# [5] = molecular target: Fuc(a1-2)[Gal(a1-3)]Gal(b1-4)GlcNAc(b1-3)GalNAc
# Procedure, shortened: as §1
# [6] = molecular target: Fuc(a1-2)[Gal(a1-3)]Gal(b1-4)[Fuc(a1-3)]Glc
# Procedure, shortened: as §1
# [7] = molecular target: Fuc(a1-2)[GalNAc(a1-4)]Gal(b1-4)GlcNAc
# Procedure, shortened: as §1
# [8] = molecular target: Fuc(a1-3)[Gal(b1-4)]Glc6S
# Procedure, shortened: as §1
# [9] = molecular target: Gal(a1-3)Fuc(a1-2)Gal(b1-4)GlcNAc(b1-3)[Gal(a1-3)Fuc(a1-2)Gal(b1-4)GlcNAc(b1-6)]GalNAc
# Procedure, shortened: as §1
# Gal(a1-3)Gal(b1-4)GlcNAc = molecular target: Gal(a1-3)Gal(b1-4)GlcNAc
# Procedure, shortened: as §1
# [10] = molecular target: Gal(a1-4)Gal(b1-3)GlcNAc(b1-2)Man(a1-3)[Gal(a1-4)Gal(b1-3)GlcNAc(b1-2)Man(a1-6)]Man(b1-4)GlcNAc(b1-4)GlcNAc
# Procedure, shortened: as §1
# Gal(a1-4)GlcNAc = molecular target: Gal(a1-4)GlcNAc
# Procedure, shortened: as §1
# [11] = molecular target: Gal(b1-3)Gal(b1-4)GlcNAc(b1-2)Man(a1-3)[Gal(b1-3)Gal(b1-4)GlcNAc(b1-2)Man(a1-6)]Man(b1-4)GlcNAc(b1-4)GlcNAc
# Procedure, shortened: as §1
# Gal(b1-3)GlcNAc = molecular target: Gal(b1-3)GlcNAc
# Procedure, shortened: as §1
# [12] = molecular target: Gal(b1-3)GlcNAc(b1-2)Man(a1-3)[Gal(b1-3)GlcNAc(b1-2)Man(a1-6)]Man(b1-4)GlcNAc(b1-4)[Fuc(a1-6)]GlcNAc
# Procedure, shortened: as §1
# [13] = molecular target: Gal(b1-3)GlcNAc(b1-3)Gal(b1-4)GlcNAc
# Procedure, shortened: as §1
# [14] = molecular target: Gal(b1-3)[Fuc(a1-4)]GlcNAc(b1-2)Man(a1-3)[Gal(b1-3)[Fuc(a1-4)]GlcNAc(b1-2)Man(a1-6)]Man(b1-4)GlcNAc(b1-4)[Fuc(a1-6)]GlcNAc
# Procedure, shortened: as §1
# [15] = molecular target: Gal(b1-4)GlcNAc(b1-3)Gal(b1-4)Glc
# Procedure, shortened: as §1
# [16] = molecular target: Gal(b1-4)GlcNAc(b1-3)GalNAc
# Procedure, shortened: as §1
# [17] = molecular target: GalNAc(a1-3)Fuc(a1-2)Gal(b1-4)GlcNAc(b1-3)[GalNAc(a1-3)Fuc(a1-2)Gal(b1-4)GlcNAc(b1-6)]GalNAc
# Procedure, shortened: as §1
# GalNAc(b1-4)Gal(b1-4)Glc = molecular target: GalNAc(b1-4)Gal(b1-4)Glc
# Procedure, shortened: as §1
# GlcA(b1-3)Gal = molecular target: GlcA(b1-3)Gal
# Procedure, shortened: as §1
# GlcNAc(b1-3)Gal(b1-4)Glc = molecular target: GlcNAc(b1-3)Gal(b1-4)Glc
# Procedure, shortened: as §1
# Kdn(a2-3)Gal(b1-4)Glc = molecular target: Kdn(a2-3)Gal(b1-4)Glc
# Procedure, shortened: as §1
# Kdn(a2-6)Gal(b1-4)GlcNAc = molecular target: Kdn(a2-6)Gal(b1-4)GlcNAc
# Procedure, shortened: as §1
# [18] = molecular target: Neu5Ac(a2-3)Gal(b1-4)GlcNAc(b1-3)Gal(b1-4)[Fuc(a1-3)]GlcNAc
# Procedure, shortened: as §1
# [19] = molecular target: Neu5Ac(a2-3)[GalNAc(b1-4)]Gal(b1-4)GlcNAc(b1-3)GalNAc
# Procedure, shortened: as §1
# Neu5Ac(a2-6)GalNAc = molecular target: Neu5Ac(a2-6)GalNAc
# Procedure, shortened: as §1
# [20] = molecular target: Neu5Ac9Ac(a2-3)Gal(b1-4)GlcNAc
# Procedure, shortened: as §1
binder,measurement,setting,value
B1,glycan array binding signal (z-score),[1],-0.163
same,glycan array binding signal (z-score),Fuc(a1-2)Gal(b1-4)Glc,-0.153
same,glycan array binding signal (z-score),[2],-0.161
same,glycan array binding signal (z-score),[3],5.61
same,glycan array binding signal (z-score),[4],7.08
same,glycan array binding signal (z-score),[5],2.52
same,glycan array binding signal (z-score),[6],-0.163
same,glycan array binding signal (z-score),[7],0.703
same,glycan array binding signal (z-score),[8],-0.16
same,glycan array binding signal (z-score),[9],6.72
same,glycan array binding signal (z-score),Gal(a1-3)Gal(b1-4)GlcNAc,8.25
same,glycan array binding signal (z-score),[10],3.68
same,glycan array binding signal (z-score),Gal(a1-4)GlcNAc,-0.135
same,glycan array binding signal (z-score),[11],11.4
same,glycan array binding signal (z-score),Gal(b1-3)GlcNAc,-0.162
same,glycan array binding signal (z-score),[12],-0.159
same,glycan array binding signal (z-score),[13],-0.158
same,glycan array binding signal (z-score),[14],-0.054
same,glycan array binding signal (z-score),[15],-0.16
same,glycan array binding signal (z-score),[16],-0.159
same,glycan array binding signal (z-score),[17],0.835
same,glycan array binding signal (z-score),GalNAc(b1-4)Gal(b1-4)Glc,-0.162
same,glycan array binding signal (z-score),GlcA(b1-3)Gal,8.44
same,glycan array binding signal (z-score),GlcNAc(b1-3)Gal(b1-4)Glc,-0.158
same,glycan array binding signal (z-score),Kdn(a2-3)Gal(b1-4)Glc,-0.152
same,glycan array binding signal (z-score),Kdn(a2-6)Gal(b1-4)GlcNAc,-0.162
same,glycan array binding signal (z-score),[18],-0.164
same,glycan array binding signal (z-score),[19],-0.161
same,glycan array binding signal (z-score),Neu5Ac(a2-6)GalNAc,-0.162
same,glycan array binding signal (z-score),[20],-0.16
